Pf Dd2 growth – blocks in vitro growth of P. falciparum Dd2 | actives 4.3% (n = 120,000) | P. falciparum Dd2 growth, SYBR Green, 72 h | Potency, µM (doses to about 28.9 µM), most hits filed as inhibitors | AID 1347417; active means well fitted inhibition curve with a large enough effect; further: nearly all actives have a fitted effect of over 65% in size
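Readout: SYBR Green fluorescence, 485 nm excitation, 535 nm emission, after ~16 h lysis at 37C. Before that, Dd2-infected red cells (2.5% hematocrit) grew 72 h with compound, 29 uM top final concentration.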
A number is an active result. Only a selection was taken, and hits are over-represented in it overall.

How did Cc1ccc(C)c(CN2C(=O)c3ccccc3Sc3ccc(C(=O)NCc4ccc5c(c4)OCO5)cc32)c1 do in these assays?
Pf Dd2 growth: 8.9µM

What do the screens show for `Cc1ccc(CN2CCN(C(=O)C3Cn4cccc4C(=O)N3Cc3cccnc3)CC2)cc1` (stereo not given)?
Pf Dd2 growth: 13µM

What do the screens show for `CCOc1ccc(C(CC(=O)O)NC(=O)c2cnc(N(C)C)nc2C)cc1` (stereo not given)?
Pf Dd2 growth: inactive

Results for CNc1ccc(-c2noc([C@@H]3CCCN3Cc3ccc(CO)o3)n2)cn1 ?
Pf Dd2 growth: inactive

How did O=C1c2c(nc(CNCc3cnccn3)n2Cc2ccccc2)NCCN1Cc1cccc(Cl)c1 do in these assays?
Pf Dd2 growth: 2.2µM

How did Cc1cccn2c(Nc3ccc4c(c3)OCCO4)c(-c3ccc(Br)o3)nc12 do in these assays?
Pf Dd2 growth: 8.9µM

What do the screens show for `Cc1ncsc1CN1C(=O)CO[C@H](c2ccc(NC(=O)c3ccc(F)cc3)cc2)[C@H]1CO`?
Pf Dd2 growth: inactive

What do the screens show for `COc1cc(NC(=O)c2ccc3c(Cl)c4c(nc3c2)CCC4)cc(OC)c1OC`?
Pf Dd2 growth: inactive

How did c1ccc2sc([C@H]3CCN(CC4CCCCC4)C3)nc2c1 do in these assays?
Pf Dd2 growth: 10µM

What do the screens show for `COc1ccc(-n2nc(C3CCN(Cc4cccc5ccccc45)CC3)[nH]c2=O)cc1`?
Pf Dd2 growth: inactive

What do the screens show for `CC(C)CNC(=O)CN1CN(c2ccccc2)C2(CCN(C(=O)NC3CCCCC3)CC2)C1=O`?
Pf Dd2 growth: 1.6µM

Results for CCOC(=O)c1c(S(=O)(=O)N2CCCC(C(=O)Nc3cc(C)ccc3OC)C2)c(C)n(C)c1C (stereo not given) ?
Pf Dd2 growth: inactive

Results for Cc1ccccc1S(=O)(=O)NCCc1noc(-c2cccnc2)n1 ?
Pf Dd2 growth: inactive

Results for CCn1ncc(CN(C)C(=O)c2c(C)oc3c2CN(Cc2ccc(OC)cc2)CC3)c1C ?
Pf Dd2 growth: 11µM

How did COC(=O)c1ccc(NC(=O)C(=O)NCC(c2cccnc2)N2CCN(c3ccccc3)CC2)cc1 (stereo not given) do in these assays?
Pf Dd2 growth: inactive

How did CCc1ccc(N2CC(c3noc(-c4ccc(OC)c(F)c4)n3)CC2=O)cc1 (stereo not given) do in these assays?
Pf Dd2 growth: inactive

How did CCN1CCN(C(=O)C2CCc3nc(N4CCN(C(=O)C5CCC5)CC4)sc3C2)CC1 (stereo not given) do in these assays?
Pf Dd2 growth: inactive

Results for O=C(Nc1ccsc1)N[C@H]1C[C@H]2C(=O)NC[C@@H](CCC(=O)N3CCc4ccccc43)N2C1 ?
Pf Dd2 growth: inactive

What do the screens show for `O=C(NC1CCN(c2cc(-c3ccc(Cl)cc3)[nH]n2)CC1)c1ccc2c(c1)OCO2`?
Pf Dd2 growth: inactive

Results for COc1ccc(-c2cn3cccnc3n2)cc1NC(=O)c1cc(C)cc(C)c1 ?
Pf Dd2 growth: 13µM

How did COc1cc(C(=O)N2CCCC2c2nonc2C)ccc1OC1CCN(C(C)=O)CC1 (stereo not given) do in these assays?
Pf Dd2 growth: inactive

Results for O=C(CCC1CCCN(S(=O)(=O)c2ccccc2F)C1)NC1CCCCC1 (stereo not given) ?
Pf Dd2 growth: inactive

What do the screens show for `CS(=O)(=O)N1CCCC1C(=O)Nc1ccc(-c2cccc(F)c2)cc1` (stereo not given)?
Pf Dd2 growth: inactive

What do the screens show for `CN1CCC(N2CC[C@@H]3[C@H]2C(=O)NC[C@H](CCC(=O)NCc2ccco2)N3C)CC1`?
Pf Dd2 growth: inactive

Results for C=CCNC(=O)C[C@@H]1CCN(C(=O)CCCCC)C[C@@H]1CC ?
Pf Dd2 growth: inactive

How did CCOc1ccc(NCc2cccn2-c2nnc(N3CCC(C(=O)NCCc4ccc(OC)c(OC)c4)CC3)s2)cc1 do in these assays?
Pf Dd2 growth: 7.1µM

What do the screens show for `CC1=C(C(=O)Nc2ccc(C)cc2)C(c2ccc(Cl)cc2)n2nnnc2N1` (stereo not given)?
Pf Dd2 growth: inactive

Results for Cc1ccc(C)c(C(=O)N2CCC(c3nc4c(nnn4Cc4ccccc4)c(=O)[nH]3)CC2)c1 ?
Pf Dd2 growth: 11.2µM

Results for COCCc1noc(-c2ccccc2OC2CN(C(=O)c3cnccn3)C2)n1 ?
Pf Dd2 growth: inactive

How did CCC(=O)C1=C(c2ccc(F)cc2)N(C(=O)CC)n2cnnc2S1 do in these assays?
Pf Dd2 growth: 4.5µM

What do the screens show for `Cn1cc(CN2CCCC23CCN(c2ccnc4c(C(F)(F)F)cccc24)CC3)cn1`?
Pf Dd2 growth: inactive

Results for Cc1nc(-c2c3n(c(=O)n(CC(=O)Nc4ccc(C)c(F)c4)c2=O)CCCCC3)no1 ?
Pf Dd2 growth: inactive

Results for Cc1ccc(S(=O)(=O)c2cn(Cc3ccc(F)cc3)c3cc(N4CCCC4)c(F)cc3c2=O)cc1 ?
Pf Dd2 growth: inactive

What do the screens show for `Cn1c(=O)c2cc(C(=O)NCCCN3CCN(c4ccc(F)cc4)CC3)sc2c2ccccc21`?
Pf Dd2 growth: inactive

Results for O=C(CN1C(=O)NC2(CCCCC2)C1=O)Nc1ccccc1 ?
Pf Dd2 growth: inactive

What do the screens show for `O=C1CC(c2ccccc2)N(Cc2ccncc2)CCCN(C(=O)C2CCCCC2)CCN1` (stereo not given)?
Pf Dd2 growth: inactive

Results for CCO[C@H]1CN(Cc2cnc(SCc3ccccc3)nc2)C[C@@H]1O ?
Pf Dd2 growth: inactive

What do the screens show for `COC(=O)c1ccccc1S(=O)(=O)N1CCC(c2cc(-c3cccc(C)c3)n[nH]2)CC1`?
Pf Dd2 growth: inactive

How did Cc1cccc2nc(-c3ccc(N(C)C)cc3)c(Nc3ccc4c(c3)OCO4)n12 do in these assays?
Pf Dd2 growth: 7.94µM

How did CCCc1nc(C(=O)N(C)Cc2cnn(-c3ccccc3C)c2)cs1 do in these assays?
Pf Dd2 growth: inactive

How did O=C([C@@H]1C[C@H](Oc2ccccc2)CN1C(=O)c1ccncc1)N1CCCC1 do in these assays?
Pf Dd2 growth: inactive

Results for COc1ccc(NC(=O)N2CCCC(Cc3nncn3C)C2)cc1 (stereo not given) ?
Pf Dd2 growth: inactive

What do the screens show for `CC[C@H]1CN2CC[C@H]1C[C@@H]2CNC(=O)CSCC(=O)O`?
Pf Dd2 growth: inactive

What do the screens show for `CN(Cc1cccnc1)C1CCCc2ccccc21` (stereo not given)?
Pf Dd2 growth: 5µM

What do the screens show for `O=C(C[C@H]1NC(=O)c2ccccc2NC1=O)NCCc1ccccn1`?
Pf Dd2 growth: inactive

Results for COc1ccc(-n2nc3c(N4CCCC(C(=O)NCc5ccccc5C)C4)nnc(C)c3c2C)cc1 (stereo not given) ?
Pf Dd2 growth: inactive

What do the screens show for `CN1CCC2(CCC1=O)CN(C(=O)Cn1cccnc1=O)CCN2C` (stereo not given)?
Pf Dd2 growth: inactive

Results for O=S(=O)(NC[C@H]1O[C@@H](CO)[C@@H](O)[C@H]1N1CCN(c2ccc(F)cc2)CC1)c1ccc(F)cc1 ?
Pf Dd2 growth: inactive

What do the screens show for `c1cnc2c(c1)ncn2C1CCCCC1`?
Pf Dd2 growth: inactive

How did Cc1c(F)cccc1NC(=O)Nc1cccc(-c2nnc3n2CCCC3)c1 do in these assays?
Pf Dd2 growth: inactive

How did COc1ncccc1CNC[C@H]1O[C@@H]2C[C@@H](CC(=O)NC(C)C)O[C@@H]2[C@@H]1O do in these assays?
Pf Dd2 growth: inactive

Screens (PubChem)
